Test results: PubChem BioAssay (Tox21)
Several values for one entry are separate records, joined by “and”; a condition that tells them apart may be missing. Equal entries are not always repeated. Inconclusive results are not listed. A call without a number means that no potency is given here. Where a structure was tested more than once in an assay, its records may differ in their call. Activity calls are given as the source filed them. Unless noted, calls come from the whole dose curve; as a rule, active = well fitted cell-killing curve with a large enough effect in the repeat runs; inconclusive = weak or mixed curves, or effect the other way; inactive = flat fitted curve, though single readings scatter.

assay: Nuclear factor erythroid 2-related factor 2/antioxidant responsive element (Nrf2/ARE) small molecule agonists: qHTS cell viability counter screen in human keratinocytes (AID 1919968); details: KeratinoSens HaCaT ARE cells viability, CellTiter-Fluor, 24 h; series mostly up to 92.4 µM; note: nearly all actives have a fitted effect of over 55% in size
In short: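 Stably transfected HaCaT (KeratinoSens), 1,500/well. Test agents in DMSO were applied for 23 h, 37 C/5% CO2. CellTiter-Fluor was incubated 1 h before the fluorescence read.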
Potency is the fitted concentration of half-maximal effect.

| SMILES | Potency |
| --- | --- |
| CCCCCCCCCCCCN | inactive and 30.6 µM (active) |
| CC(O)CC(C)(C)O (stereo not given) | inactive |
| O=C(c1ccc(O)cc1)c1ccc(O)cc1O | inactive |
| CCNc1ccccc1 | inactive |
| Nc1ccc(O)c(C(=O)O)c1 | inactive |
| O=C1CCc2ccccc2O1 | inactive |
| CC(=O)CCC=C(C)C | inactive |
| CCO[Si](CCCNC(N)=O)(OCC)OCC | inactive |
| C=C(C)C(=O)OCCOC(=O)C(=C)C | inactive |
| C#C[C@]1(O)CC[C@H]2[C@@H]3CCC4=Cc5oncc5C[C@]4(C)[C@H]3CC[C@@]21C | 61.1 µM (active) and 23.7 µM (active) |
| CC1(C)NC(=O)N(c2ccc([N+](=O)[O-])c(C(F)(F)F)c2)C1=O | inactive |
| O=S(=O)(O)c1ccc(O)cc1 | inactive |
| CC(=O)Oc1c(C)c(C)c2c(c1C)CC[C@@](C)(CCC[C@H](C)CCC[C@H](C)CCCC(C)C)O2 | inactive |
| CC1(C)NC(=O)NC1=O | inactive |
| O=C(C1CCCCC1)N1CC(=O)N2CCc3ccccc3C2C1 (stereo not given) | inactive |
| C[N+](C)(C)CCCCCC[N+](C)(C)C | inactive |
| CCCCCC/C=C/CCCCCCCC(=O)O | inactive |
| CC(C)=CCl | inactive |
| C/C=C1/CC2C=CC1C2 (stereo not given) | inactive |
| COC(=O)c1ccccc1O | inactive |

| SMILES | Potency |
| --- | --- |
| CC(=O)Oc1ccc(C)cc1 | inactive |
| CC(C)=CCO | inactive |
| Cc1ccc(C)c(OCCCC(C)(C)C(=O)O)c1 | inactive |
| C=C(C)C(=O)OCC(CC)(COC(=O)C(=C)C)COC(=O)C(=C)C | inactive |
| S=c1nc[nH]c2nc[nH]c12 | inactive |
| CC(C)(CO)CO | inactive |
| NC(CO)(CO)CO | inactive |
| N=C(N)c1ccc(OCCCCCOc2ccc(C(=N)N)cc2)cc1 | inactive |
| CCCCCCCC(=O)OCC(O)CO (stereo not given) | inactive |
| CCCCCCCCCCCCCC(=O)O | inactive |
| O=C(OCc1ccccc1)c1ccccc1 | inactive |
| CN(C)c1ccc(C(=C2C=CC(=[N+](C)C)C=C2)c2ccccc2)cc1 | 4.33 µM (active) and 6.68 µM (active) |
| Cc1ccc(C(=O)O)o1 | inactive |
| O=[Se](O)O | inactive |
| CC(=O)c1nccs1 | inactive |
| Cc1cc(C2(c3cc(C)c(O)cc3C)OS(=O)(=O)c3ccccc32)c(C)cc1O | 21.7 µM (active) and 19.3 µM (active) |
| CC12CCC(CC1)C(C)(C)O2 | inactive |
| COc1cc(C=O)ccc1O | inactive |
| O=C(O)c1cn(-c2ccc(F)cc2)c2cc(N3CCNCC3)c(F)cc2c1=O | inactive |
| CC(=O)Nc1ccccc1 | inactive |

assay: Nuclear factor erythroid 2-related factor 2/antioxidant responsive element (Nrf2/ARE) small molecule agonists: luciferase reporter gene qHTS assay in human keratinocytes (AID 1919969; calls by dose curve; note: nearly all actives have a fitted effect of over 35% in size); details: KeratinoSens HaCaT ARE-luciferase, luminescence, 24 h; series mostly up to 92.4 µM

| SMILES | Potency |
| --- | --- |
| CCCCCCCCCCCCN | inactive |
| CC(O)CC(C)(C)O (stereo not given) | inactive |
| O=C(c1ccc(O)cc1)c1ccc(O)cc1O | inactive |
| CCNc1ccccc1 | inactive |
| Nc1ccc(O)c(C(=O)O)c1 | inactive |
| O=C1CCc2ccccc2O1 | inactive |
| CC(=O)CCC=C(C)C | inactive |
| CCO[Si](CCCNC(N)=O)(OCC)OCC | inactive |
| C=C(C)C(=O)OCCOC(=O)C(=C)C | inactive |
| C#C[C@]1(O)CC[C@H]2[C@@H]3CCC4=Cc5oncc5C[C@]4(C)[C@H]3CC[C@@]21C | inactive |
| CC1(C)NC(=O)N(c2ccc([N+](=O)[O-])c(C(F)(F)F)c2)C1=O | inactive |
| O=S(=O)(O)c1ccc(O)cc1 | inactive |
| CC(=O)Oc1c(C)c(C)c2c(c1C)CC[C@@](C)(CCC[C@H](C)CCC[C@H](C)CCCC(C)C)O2 | inactive |
| CC1(C)NC(=O)NC1=O | inactive |
| O=C(C1CCCCC1)N1CC(=O)N2CCc3ccccc3C2C1 (stereo not given) | inactive |
| C[N+](C)(C)CCCCCC[N+](C)(C)C | inactive |
| CCCCCC/C=C/CCCCCCCC(=O)O | inactive |
| CC(C)=CCl | inactive |
| C/C=C1/CC2C=CC1C2 (stereo not given) | inactive |
| COC(=O)c1ccccc1O | 68.7 µM (active) and inactive |

| SMILES | Potency |
| --- | --- |
| CC(=O)Oc1ccc(C)cc1 | inactive |
| CC(C)=CCO | inactive |
| Cc1ccc(C)c(OCCCC(C)(C)C(=O)O)c1 | inactive |
| C=C(C)C(=O)OCC(CC)(COC(=O)C(=C)C)COC(=O)C(=C)C | inactive |
| S=c1nc[nH]c2nc[nH]c12 | inactive |
| CC(C)(CO)CO | inactive |
| NC(CO)(CO)CO | inactive |
| N=C(N)c1ccc(OCCCCCOc2ccc(C(=N)N)cc2)cc1 | inactive |
| CCCCCCCC(=O)OCC(O)CO (stereo not given) | inactive |
| CCCCCCCCCCCCCC(=O)O | inactive |
| O=C(OCc1ccccc1)c1ccccc1 | inactive |
| CN(C)c1ccc(C(=C2C=CC(=[N+](C)C)C=C2)c2ccccc2)cc1 | 1.22 µM (active) |
| Cc1ccc(C(=O)O)o1 | inactive |
| O=[Se](O)O | inactive and 5.23 µM (active) |
| CC(=O)c1nccs1 | inactive |
| Cc1cc(C2(c3cc(C)c(O)cc3C)OS(=O)(=O)c3ccccc32)c(C)cc1O | inactive |
| CC12CCC(CC1)C(C)(C)O2 | inactive |
| COc1cc(C=O)ccc1O | inactive |
| O=C(O)c1cn(-c2ccc(F)cc2)c2cc(N3CCNCC3)c(F)cc2c1=O | inactive |
| CC(=O)Nc1ccccc1 | inactive |
